From PubChem
BoNT-F LC inh = BoNT F light chain protease inhibition; Multiplex microsphere protease cleavage assay, flow cytometry; inhibition, % at 10 µM; hit rate 0.22% among 360,000; in the data active = inhibition above about 35%, passing the limit was not always enough; inconclusive = no clear call, values can overlap the other calls; note: plate controls were buffer without enzyme for full effect and enzyme alone for no effect
Bead autofluor = counter-screen for toxin protease inhibitors: compound fluorescence; AID 624483; compound autofluorescence counterscreen, microsphere flow cytometry; stronger effect = higher value; hit rate 3.1% among 360,000; fluorescence intensity (concentration not given with the values); in the data active = fluorescence intensity above about 16000; inconclusive = no clear call, values can overlap the other calls
BoNT-A LC inh2 = blocks Botulinum neurotoxin A light chain protease; multiplex microsphere protease substrate cleavage, flow cytometry; inhibition, % at 10 µM; hit rate 0.17% among 360,000; AID 588499; note: plate controls were buffer without enzyme for full effect and enzyme alone for no effect
Anthrax LF prot = inhibitors of Bacillus anthracis lethal factor protease; multiplex microsphere protease cleavage assay, LF; P15917; inhibition, % at 10 µM; AID 588501; hit rate 0.12% among 360,000; note: plate controls were buffer without enzyme for full effect and enzyme alone for no effect
Target sequence (P15917 whole entry, looked up): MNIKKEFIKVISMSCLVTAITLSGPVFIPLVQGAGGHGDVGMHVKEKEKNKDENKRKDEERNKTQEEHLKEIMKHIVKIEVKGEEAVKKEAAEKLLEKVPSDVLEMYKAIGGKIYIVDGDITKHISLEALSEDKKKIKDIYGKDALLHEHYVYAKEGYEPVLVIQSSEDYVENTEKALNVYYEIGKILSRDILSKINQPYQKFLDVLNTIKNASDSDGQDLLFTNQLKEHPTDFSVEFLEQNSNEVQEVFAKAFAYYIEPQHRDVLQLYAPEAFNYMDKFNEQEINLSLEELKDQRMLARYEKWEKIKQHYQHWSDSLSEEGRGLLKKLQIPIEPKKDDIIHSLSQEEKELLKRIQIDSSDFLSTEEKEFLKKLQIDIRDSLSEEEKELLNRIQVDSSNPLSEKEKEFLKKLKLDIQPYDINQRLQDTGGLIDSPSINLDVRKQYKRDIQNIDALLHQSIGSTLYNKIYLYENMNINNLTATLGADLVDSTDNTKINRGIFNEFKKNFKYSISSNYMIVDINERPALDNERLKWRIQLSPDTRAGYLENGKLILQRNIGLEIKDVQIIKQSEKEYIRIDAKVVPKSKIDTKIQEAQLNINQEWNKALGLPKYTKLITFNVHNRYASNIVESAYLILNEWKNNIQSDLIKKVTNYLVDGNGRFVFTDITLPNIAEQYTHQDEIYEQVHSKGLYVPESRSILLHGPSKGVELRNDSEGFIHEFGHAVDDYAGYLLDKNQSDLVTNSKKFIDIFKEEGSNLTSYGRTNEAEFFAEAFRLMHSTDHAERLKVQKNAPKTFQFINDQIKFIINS
The depositor's hits bear a star; ? = inconclusive. A selection: hits, their analogues and other compounds. The true share with any hit is near 3.5%. Cut-off read from the data, not from the text of the source, unless noted: active = inhibition above about 30%; inconclusive = no clear call, values can overlap the other calls; inactive = below that.

SMILES | BoNT-F LC inh | Bead autofluor | BoNT-A LC inh2 | Anthrax LF prot
Clc1ccccc1-c1ccc(/C=N/n2cnnc2)o1 | 0 | 16641* | 0 | -4
Nc1ccn([C@@H]2O[C@H](C(=O)N[C@H](CO)c3ccccc3)[C@@H](O)[C@H]2O)c(=O)n1 | -4 | 4682 | -1 | -2
COc1ccccc1-c1c(C)nn2c(N)c(-c3ccccc3)cnc12 | 19 | 4105 | 1 | -1
CCOc1ccc(-c2c(C#N)c(N)nc3sc(C(=O)c4ccccc4)c(N)c23)cc1 | 2 | 4289 | 10 | 8
COc1cccc(C2=NOC(C(=O)Nc3cccc(C(C)=O)c3)C2)c1 (centres undefined) | 11 | 19143* | 9 | -3
CCN1CCN(C(=O)c2nn(-c3ccccc3)c(=O)c3ccccc23)CC1 | 2 | 18559* | 2 | -2
Cc1c(Cl)cccc1NC(=S)N1CCN(Cc2ccccc2)CC1 | 1 | 23770* | 0 | 2
O=C1c2cccc(NCCCNCCO)c2C(=O)c2cccc(NCCCNCCO)c21 | -102 | 2093 | 30* | -56
CC(C)(Oc1ccc(Cl)cc1)C(=O)NCC1CCCO1 (centres undefined) | ? | ? | -2 | -3
Cc1ccc(C)c(OCCC(=O)N2CCN(S(=O)(=O)c3cc(C)ccc3C)CC2)c1 | -1 | 6278 | -2 | -4
CCCCCOC(=O)c1ccccc1C(=O)O | -6 | 4752 | -1 | 4
COc1ccc([C@H]2CC(=O)C[C@@H](CCn3nnc4ccccc43)O2)cc1 | -5 | 6392 | 0 | -8
NC(=O)c1cc([N+](=O)[O-])ccc1NCc1cccnc1 | 1 | 4466 | 0 | -2
COc1ccc(-c2cc(C(=O)Nc3ccccc3SC)no2)cc1OC | -1 | 23175* | 2 | -3
COc1ccc(S(=O)(=O)N(C)C[C@H]2Oc3ccc(NS(=O)(=O)c4ccc(F)cc4)cc3C(=O)N([C@H](C)CO)C[C@@H]2C)cc1 | 4 | 4107 | -1 | -9
COc1cc(F)ccc1-c1csc(C(O)c2ccc(F)cc2)n1 (centres undefined) | -2 | 3952 | 0 | 2
CCOc1ccc(N(C(C)C(=O)NC(C)CC)S(C)(=O)=O)cc1 (centres undefined) | -1 | 19908* | 0 | 2
Cc1sc(NC(=O)c2ccco2)c(CN2CCN(c3ccccn3)CC2)c1C | -2 | 23314* | 0 | -2
CCCCC(c1nc2ccccc2[nH]1)n1c(-c2ccccc2)nc2cc(C)c(C)cc21 (centres undefined) | -19 | 6080 | -2 | 0
COc1cc(SC)ccc1C(=O)NCc1ccc(C)cc1 | 3 | 19956* | 2 | -2
COCCOC(=O)c1c(C)oc2ccc(OC(=O)COc3c(F)c(F)c(F)c(F)c3F)cc12 | 6 | 22277* | 2 | -1
CC(=O)Nc1ccc(CN(C)c2c(C)nc3ccc(C(=O)NCCCN4CCCC4=O)cn23)cc1 | 5 | 3921 | 0 | -4
O=C(Nc1ccc(C(=O)N2CCCC2)cc1)c1ccccc1F | -2 | 16849* | -3 | -3
O=C(NCc1ccc(Cl)c(Cl)c1)c1cc(C2CCCCN2C(=O)c2ccccc2)on1 (centres undefined) | -7 | 4211 | -1 | 2
CC(=O)Nc1cc(-c2ccc(N)nc2)cn2c(-c3cccc(C(F)(F)F)c3)cnc12 | -7 | 4775 | -1 | -10
SMILES | BoNT-F LC inh | Bead autofluor | BoNT-A LC inh2 | Anthrax LF prot
CCOc1ccc(N2C(=O)/C(=C/c3ccco3)C(=O)NC2=S)cc1 | 47* | 2781 | 3 | -11
Cc1cc(C)nc(Sc2ncnc3c2oc2ccccc23)n1 | 3 | 21474* | 2 | 0
COc1ccc(C(=O)CSc2nnc(-c3ccc(S(=O)(=O)N4CCOCC4)cc3)o2)cc1 | -4 | 20449* | -3 | -1
COc1ccccc1N1CCN(C(=O)CCCn2c(=O)[nH]c3ccsc3c2=O)CC1 | -2 | 3933 | 3 | -2
Cc1nc2ccccc2c2nc(NC(=O)Cc3ccccc3)nn12 | -7 | 17263* | ? | -8
CCCCn1c(=NC(=O)c2ccc3c(c2)OCO3)c(C#N)cc2c(=O)n3cccc(C)c3nc21 | 38* | 2551 | 63* | 49*
Cc1nnc2n(c1=O)C(CS(=O)(=O)c1ccccc1)CS2 (centres undefined) | 0 | 21322* | ? | -6
OCc1nc2ccccc2n1CCCc1ccccc1 | -3 | 3466 | 0 | 0
O=C(Nc1cccc2[nH]ncc12)c1ccc(F)cc1 | 2 | 22322* | ? | -5
CCC(=O)N(CCC(c1ccc(C)cc1)c1ccco1)Cc1ccco1 (centres undefined) | 0 | 3515 | -1 | -3
Cc1ccc(C(=O)NC2CCN(S(=O)(=O)c3ccccc3)CC2)cc1 | -3 | 3657 | 0 | 1
Cc1cccc(C)c1N(CC(O)Cn1c2ccccc2c2ccccc21)S(C)(=O)=O (centres undefined) | 1 | 21877* | 2 | 0
C/C(N)=C(/C#N)C(=O)CSc1nc2ccc(C)cc2[nH]1 | 1 | 16421* | 0 | -2
Cn1c(-c2ccccc2)n[nH]c1=S | 2 | 5761 | 0 | -5
